In the library only some 2.9% were active in any assay of this set; here they are far more common.
DRD3 agonist – agonists of human D3 dopamine receptor; D3R DiscoveRx beta-arrestin cells, luminescence, 90 min; actives 0.58% (n = 410,000); P35462; max activation, %; in the data active = max activation above about 30%
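Agonist-mode cell screen: cells plated at 1500/well and incubated overnight at 37 °C, then exposed to library compounds for 90 min at 37 °C. Detection reagent was added for 30–60 min at room temperature, and luminescence was read.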
D3 antag – blocks the human D3 dopamine receptor | actives 2.5% (n = 360,000) | max response, negative = inhibition, % | D3R cells, DiscoveRx beta-arrestin luminescence, antagonist mode; hits give low values | P35462; in the data active = max response below about -50%; inconclusive = no clear call, values can overlap the other calls
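Cells plated overnight at 1500 cells/well, then exposed to library compounds with dopamine controls for 90 minutes at 37 degrees C. DiscoveRx reagent added for 30–60 minutes at room temperature; luminescence read, quantitative HTS format.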
TRPML1 ag – activates the human TRPML1 channel; Q9GZU1; TRPML1-expressing cells, Ca2+ dye fluorescence, FDSS; activation, % (concentration not given with the values); actives 0.12% (n = 410,000); AID 624414; in the data active = activation above about 50%; inconclusive = mostly about 30% to 49%
Target sequence (Q9GZU1 whole entry, looked up): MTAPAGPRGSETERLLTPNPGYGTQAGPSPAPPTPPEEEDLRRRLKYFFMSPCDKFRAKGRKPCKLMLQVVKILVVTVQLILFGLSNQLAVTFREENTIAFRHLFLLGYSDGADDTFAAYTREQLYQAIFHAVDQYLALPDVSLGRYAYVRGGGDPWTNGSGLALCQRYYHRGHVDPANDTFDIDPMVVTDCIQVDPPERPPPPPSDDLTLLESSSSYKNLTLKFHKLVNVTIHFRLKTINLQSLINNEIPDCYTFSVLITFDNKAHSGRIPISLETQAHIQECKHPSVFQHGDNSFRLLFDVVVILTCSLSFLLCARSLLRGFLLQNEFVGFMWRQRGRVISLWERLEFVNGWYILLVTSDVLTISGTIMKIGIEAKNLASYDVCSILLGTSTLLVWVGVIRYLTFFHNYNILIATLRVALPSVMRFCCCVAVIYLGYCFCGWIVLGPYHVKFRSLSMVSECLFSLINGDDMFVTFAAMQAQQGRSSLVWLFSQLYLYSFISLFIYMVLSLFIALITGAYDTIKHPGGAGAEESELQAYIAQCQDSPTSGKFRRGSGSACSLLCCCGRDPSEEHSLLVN
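Cells: TRPML1-DL, 1X Tet inducer, ~16 h at 37 degrees C/5% CO2. Dye: ABD Ca8 no-wash + quencher, 45-90 min RT. Read: 10 s baseline, compound add, 110 s agonist phase; 54-4 EC80 (4uM final), 110 s antagonist phase.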
TRPML1 blocker – inhibitors of human TRPML1 channel; Q9GZU1; TRPML1-inducible cells, Ca2+ dye fluorescence, FDSS; hits give low values; inhibition of EC80 agonist-evoked calcium signal; activity change, negative = inhibition, % (concentration not given with the values); actives 0.02% (n = 390,000); in the data active = activity change below about -50%; inconclusive = between about -30% and that limit;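 note: stimulus is agonist 54-4 at its EC80 concentration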
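TRPML1-DL cells, Tet-induced overnight (~16 h, 37 °C) at 1,500 cells/well, were loaded with Ca8 no-wash dye plus quencher for 45-90 min at room temperature. Compounds were pinned during FDSS kinetic reading; agonist 54-4 at EC80 (4 uM final) then added.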
Large screens that a line does not name were inactive; ! = not confirmed by another sample.

CN(C)CCC=C1c2ccccc2CCc2ccccc21	none
O=C1C(Cc2ccccc2)Nc2ncnc(N3CCCCC3)c2N1Cc1ccc(Cl)cc1 (stereo not given)	D3 antag -65
COc1ccccc1NC(=O)CSc1nncn2c1cc1sccc12	none (no result: D3 antag)
NC(=O)CC(NC(=O)Cc1cccc2ccccc12)c1ccc(NCCOc2ccccc2)c([N+](=O)[O-])c1 (stereo not given)	D3 antag -80
CCCCOc1ccc(-c2nonc2NC(=O)c2ccco2)cc1	none (no result: D3 antag)
CCc1nc(-c2ccc(OC)c(OC)c2)cc2cc(OC)c(OC)cc12	DRD3 agonist 36.1
CC(C)CC1Nc2ncnc(N3CCN(c4ccccc4)CC3)c2N(Cc2ccccc2)C1=O (stereo not given)	D3 antag -78!
Cc1cc(CCC(=O)O)c(C)cc1CCC(=O)O	D3 antag -52.0
Cc1ccc(C2C3=C(CCCC3=O)Nc3[nH]c(=S)[nH]c(=O)c32)cc1 (stereo not given)	D3 antag inconclusive
Cc1ccc(Cl)c(OCCCN(C)Cc2ccccc2)c1	D3 antag inconclusive
COc1cc2nc(CC(O)c3nc4cc(OC)c(OC)cc4[nH]3)[nH]c2cc1OC (stereo not given)	none (no result: DRD3 agonist, D3 antag, TRPML1 blocker)
O=C(Nc1ccccc1C(=O)NC1CC1)c1ccc([N+](=O)[O-])o1	D3 antag -63
CCC(C)NCCOc1ccc(C(C)(C)c2ccccc2)cc1 (stereo not given)	D3 antag inconclusive
Cc1ccccc1C(=O)NC1CC2CCCC(C1)N2Cc1ccccc1Cl (stereo not given)	D3 antag inconclusive
Cc1ccc(C(=O)NC2CC3CCC(C2)N3Cc2ccco2)cc1 (stereo not given)	none
O=S(=O)(NCC1(N2CCOCC2)CCCCC1)c1ccc(Cl)cc1C(F)(F)F	TRPML1 ag 81
CCOC(=O)C1=C(C)N=c2s/c(=C/c3cccc([N+](=O)[O-])c3O)c(=O)n2C1c1ccc(OC)cc1OC (stereo not given)	D3 antag -55
COC(=O)[C@H](C)NS(=O)(=O)C1CC1	none (no result: DRD3 agonist, D3 antag, TRPML1 blocker)
Cc1cc(-c2ccc(N=Nc3c(S(=O)(=O)O)cc4cc(S(=O)(=O)O)cc(N)c4c3O)c(C)c2)ccc1N=Nc1c(S(=O)(=O)O)cc2cc(S(=O)(=O)O)cc(N)c2c1O	none (no result: D3 antag, TRPML1 ag, TRPML1 blocker)
O=C1C2CC3CC1CC(O)(C3)C2	none (no result: D3 antag, TRPML1 ag, TRPML1 blocker)
COc1ccc(CN2CCN(Cc3ccco3)CC2)cc1OC	none (no result: TRPML1 ag, TRPML1 blocker)
O=C(NNC(=O)c1sc2cccc(Cl)c2c1Cl)NC1CCCCC1	D3 antag -74
CN(C)C(=O)CSc1nc(-c2ccccc2)nc2c1CCCC2	none
CCCCN(C)S(=O)(=O)c1ccc(C(=O)Nc2nnc(CSC)o2)cc1	D3 antag -98
CC(=O)c1ccc(C2CC34CNS(=O)(=O)C3CC2O4)cc1 (stereo not given)	none (no result: DRD3 agonist, D3 antag)
COc1ccc(C2N=C(Nc3nc4ccccc4o3)NC3=C2C(=O)CC(C)(C)C3)cc1 (stereo not given)	none (no result: DRD3 agonist, D3 antag, TRPML1 blocker)
O=C1c2ccccc2C(=O)C1c1ccc(Br)cc1	DRD3 agonist 88!
NCCS	DRD3 agonist 64.9!, D3 antag -85.5
Cc1ccc([C@H]2C(C(=O)O)=CC[C@@H](c3ccc(C(C)C)cc3)N2S(=O)(=O)c2ccc(C)cc2)cc1	D3 antag -64
O=c1[nH]cc(CCc2ccccc2)c2ncncc12	none (no result: DRD3 agonist, D3 antag, TRPML1 blocker)
Cc1ccc(NC(=O)Cn2c(=O)n(CC3CCCO3)c(=O)c3ccccc32)cc1 (stereo not given)	none (no result: D3 antag)
Cc1ccc(C)c(N2CCN(C(=O)CCc3c(C)nn(-c4ccc(N5CCCC5)nn4)c3C)CC2)c1	none (no result: D3 antag)
COc1ccc(N2CCN(CCNC(=O)c3ccc4nc5ccccc5c(=O)n4c3)CC2)cc1	none
CNC(=O)COC(=O)c1[nH]c(C)c(C(C)=O)c1C	D3 antag -79
Cc1cc(C)c(C#N)c(SCCS(=O)(=O)Cc2ccccc2)n1	D3 antag -84
COC(=O)[C@@]1(Cc2ccc(F)cc2)[C@H]2c3cc(C(=O)N(C)C)n(CCF)c3C[C@H]2CN1C(=O)c1ccccc1	none (no result: TRPML1 blocker)
Cc1ccc(C(=O)Nc2ccccc2C(=O)OCc2cc(=O)n3nc(C4CC4)sc3n2)cc1	none (no result: D3 antag)
O=C(CSc1nc2c([nH]c3ccccc32)c(=O)n1-c1ccccc1)N1CCCC1	none (no result: D3 antag)
O=C(NC1CCCCC1)C(CCc1ccccc1)N1CCOCC1 (stereo not given)	none (no result: TRPML1 blocker)
O=C(O)c1ccc(-n2ncc(Cl)c(Cl)c2=O)cc1	none
O=C1C2C3CCCC3=C3CCCC3C2C(=O)N1c1ccccc1Cl (stereo not given)	none (no result: DRD3 agonist, D3 antag)
O=[N+]([O-])c1ccc(/C=C/C2=NN(c3ccccc3)C(c3ccco3)C2)cc1 (stereo not given)	TRPML1 ag 60
O=C(Nc1ccccc1C(=O)O)c1ccc(Cl)c(S(=O)(=O)N2CCOCC2)c1	none
Oc1c(C(Nc2cccnc2)c2ccccc2F)ccc2cccnc12 (stereo not given)	none (no result: DRD3 agonist, D3 antag, TRPML1 blocker)
CSc1ccc2c(c1)N(CCC1CCCCN1C)c1ccccc1S2 (stereo not given)	D3 antag -89
OCCOCCN1CCN(C(c2ccccc2)c2ccc(Cl)cc2)CC1 (stereo not given)	D3 antag -89
COc1ccc(NC(=O)Cn2c(=O)nc(-c3ccccc3)c3ccccc32)cc1OC	none (no result: D3 antag)
COc1ccccc1C(=O)NCc1nc2cccnc2n1Cc1ccc(F)cc1	none (no result: D3 antag)
C=CCn1c2ccccc2c2nnc(SCCCn3c(=O)[nH]c4ccccc43)nc21	DRD3 agonist 32
Cc1cc[n+](C(C)C(=O)c2ccc(Cl)cc2)cc1 (stereo not given)	D3 antag inconclusive
O=C(/C(=C/c1ccc(Cl)cc1)c1nc2ccccc2[nH]1)c1ccccc1	D3 antag -75
Cc1cccnc1CCNC(=O)c1ccc(OC2CCN(Cc3ccccn3)CC2)cc1	none
CCc1oc(C(=O)O)cc1CN(CC)CC	D3 antag -66
NC(=O)[C@H](Cc1cc2ccccc2s1)NC(=O)[C@@H]1CC2(CC(c3cccc(NC(=O)[C@@H]4CCC(=O)N4)c3)=NO2)CN1C(=O)/C=C/c1c(F)cccc1Cl (stereo not given in full)	DRD3 agonist 34
Cn1nnc(NC(=S)NC(=O)Cc2ccccc2)n1	D3 antag -64
COc1cccc(N2CCN(CC(=O)Nc3ccccc3C(=O)NCCc3ccccc3)CC2)c1	DRD3 agonist 34
c1ccc2c(c1)OC(CCCN1CCCCC1)c1ccccc1S2 (stereo not given)	none
COCCn1c(SCC(=O)c2ccc(F)cc2)nc2cc(C(=O)NC3CCCC3)ccc2c1=O	none (no result: D3 antag)
CCOC(=O)c1c(NC(=O)C2=C(C)NC(=S)NC2c2ccc(C)cc2)sc(C)c1C (stereo not given)	D3 antag -53
COc1ccc(C2Nc3ccccc3C(=O)N2c2ccccc2F)cc1COc1ccc(NC(C)=O)cc1 (stereo not given)	none (no result: DRD3 agonist, D3 antag, TRPML1 blocker)
Cc1cc(Cl)c2oc(C(=O)N(C)Cc3nccn3C)c(C)c2c1	D3 antag -67

High-throughput results deposited in PubChem BioAssay by National Center for Advancing Translational Sciences (NCATS).
